Values joined by “and” are separate entries in the source; they are usually repeats but may differ in a detail not shown here. Identical values can stand only once. About 83,000 compounds went through this panel and 20% of them were active in at least one assay; those are over-represented in the sample as a whole.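 Treatment: one concentration, 48 hours, 96-well format. Scoring: percent growth, with anything below 10 considered active.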 Active and inactive are the calls of the source.
Columns and labels:
Assay in all cases: NCI-60 one-dose screen, 48 h (100 = growth as untreated, 0 = no growth, -100 = all killed)
Conditions in all cases: 10 µM unless noted
DU-145 prostate = system: DU-145 prostate
K-562 leukemia = system: K-562 leukemia
MALME-3M melanoma = system: MALME-3M melanoma
MDA-MB-231 breast = system: MDA-MB-231 breast
RXF 393 renal = system: RXF 393 renal
SF-268 CNS = system: SF-268 CNS
SF-295 CNS = system: SF-295 CNS
SF-539 CNS = system: SF-539 CNS
UACC-257 melanoma = system: UACC-257 melanoma
M14 melanoma = system: M14 melanoma

Compound | growth (DU-145 prostate) | growth (K-562 leukemia) | growth (MALME-3M melanoma) | growth (MDA-MB-231 breast) | growth (RXF 393 renal) | growth (SF-268 CNS) | growth (SF-295 CNS) | growth (SF-539 CNS) | growth (UACC-257 melanoma) | growth (M14 melanoma)
Oc1nc(NCCc2ccccc2)sc1/C=C1\C=Nc2ncccc21 | 15.3% (inactive) and 20.7% (inactive) | 28.5% (inactive) and 29.9% (inactive) | 44.8% (inactive) and 30.6% (inactive) | 25.9% (inactive) and 25.5% (inactive) | -30.1% (active) and -20.2% (active) | 8.87% (active) and 10.4% (inactive) | 18.7% (inactive) and 22.6% (inactive) | -37.2% (active) and 0.397% (active) | -1.71% (active) and 14.6% (inactive) | 31.7% (inactive) and 29.9% (inactive)
CN(C)CCCN1c2ccccc2Sc2ccc(Cl)cc21 | 101% (inactive) and 113% (inactive) and 111% (inactive) | 51.6% (inactive) and 120% (inactive) and 58.2% (inactive) | 90.2% (inactive) and 111% (inactive) and 76.7% (inactive) | 67.7% (inactive) and 108% (inactive) and 72.3% (inactive) | 52% (inactive) and 84.6% (inactive) and 82% (inactive) | 83% (inactive) and 104% (inactive) and 83.6% (inactive) | 95.3% (inactive) and 160% (inactive) and 81% (inactive) | 90.5% (inactive) and 98.8% (inactive) and 88.8% (inactive) | 78% (inactive) and 106% (inactive) and 115% (inactive) | 31% (inactive) and 102% (inactive) and 81% (inactive)
Nc1nc2ncc(CNc3ccc(C(=O)N[C@@H](CCc4nn[nH]n4)C(=O)O)cc3)nc2c(=O)[nH]1 | 99.4% (inactive) and 110% (inactive) | 90.7% (inactive) | 96.9% (inactive) and 104% (inactive) | 110% (inactive) and 99.7% (inactive) | 104% (inactive) and 96.3% (inactive) | 98% (inactive) and 99.5% (inactive) | 98.6% (inactive) and 100% (inactive) | 91% (inactive) and 110% (inactive) | 106% (inactive) and 91.8% (inactive) | 88% (inactive) and 98.6% (inactive)
CN(C)c1ccc(C(=C2C=CC(=[N+](C)C)C=C2)c2ccccc2Cl)cc1 | -97% (active) | 7.59% (active) | -56.3% (active) and -46.1% (active) | -36.9% (active) and -66.9% (active) | -84.3% (active) | -84.1% (active) | -30.4% (active) and -25.8% (active) | -58.9% (active) and -92.1% (active) | -77.7% (active) | -62.8% (active) and -95.3% (active)
O=C(O)CN(CCN(CC(=O)O)CC(=O)O)CCN(CC(=O)O)CC(=O)O | -12.6% (active) and 114% (inactive) and 106% (inactive) | 4.41% (active) and 114% (inactive) and 103% (inactive) | -4.09% (active) and 112% (inactive) and 102% (inactive) | 35.8% (inactive) and 100% (inactive) and 90.7% (inactive) | -19.3% (active) and 108% (inactive) and 109% (inactive) | 1.46% (active) and 114% (inactive) and 105% (inactive) | -23.9% (active) and 112% (inactive) and 105% (inactive) | -42.7% (active) and 104% (inactive) | 0.783% (active) and 105% (inactive) and 102% (inactive) | 18.2% (inactive) and 88.8% (inactive) and 102% (inactive)
O=C(Nc1cccc(-n2ccc3c(NC(=O)c4ccccc4)nccc32)c1)c1ccc(Cl)c(C(F)(F)F)c1 | -36% (active) and 61.6% (inactive) | 2.58% (active) and 27.6% (inactive) | -35.4% (active) | -11.2% (active) and 81.4% (inactive) | -89.4% (active) and 94.8% (inactive) | -44.1% (active) | -53.7% (active) and 38.4% (inactive) | -66% (active) and 52.8% (inactive) | 65.2% (inactive) | -29.6% (active) and 64% (inactive)
CCN(CC)CCCC(C)N(Cc1ccccc1)CC(O)c1ccc(Cl)cc1 (stereo not given) | 109% (inactive) and 106% (inactive) | 100% (inactive) and 106% (inactive) | 103% (inactive) | 114% (inactive) and 105% (inactive) | 101% (inactive) and 106% (inactive) | 102% (inactive) and 100% (inactive) | 103% (inactive) and 96% (inactive) | 111% (inactive) and 95.9% (inactive) | 102% (inactive) and 105% (inactive) | 109% (inactive) and 104% (inactive)
CC(=O)Nc1ccc(O)cc1 | 103% (inactive) and 113% (inactive) and 118% (inactive) | 107% (inactive) and 83.2% (inactive) and 106% (inactive) | 100% (inactive) and 1.98% (active) and 142% (inactive) | 101% (inactive) and 119% (inactive) and 92.4% (inactive) | 108% (inactive) and 129% (inactive) | 100% (inactive) and 106% (inactive) and 105% (inactive) | 89.9% (inactive) and 94.1% (inactive) and 107% (inactive) | 104% (inactive) and 95.4% (inactive) and 103% (inactive) | 98.3% (inactive) and 155% (inactive) and 107% (inactive) | 97.2% (inactive) and 123% (inactive) and 109% (inactive)
Cc1c(Cl)cccc1NCN1C(=O)c2ccccc2C1=O | 115% (inactive) | 109% (inactive) | 104% (inactive) | 121% (inactive) | 107% (inactive) | 107% (inactive) | 102% (inactive) | 102% (inactive) | 100% (inactive) | 110% (inactive)
O=[N+]([O-])c1ccc(-n2[nH]nnc2=S)cc1 | 112% (inactive) | 102% (inactive) | 89.2% (inactive) | 93.6% (inactive) | 166% (inactive) | 98.3% (inactive) | 95.2% (inactive) | 104% (inactive) | 113% (inactive) | 109% (inactive)
CO/N=C/C=C\C(=O)N/C=C/C[C@H]1/C=C/[C@H](O)/C=C\C=C\c2cccc(O)c2C(=O)O1 | 55.6% (inactive) and 40% (inactive) | 4.46% (active) and 2.94% (active) | 59.8% (inactive) and 22.5% (inactive) | 27.3% (inactive) and 41.9% (inactive) | 51% (inactive) and 55.5% (inactive) | 45.5% (inactive) and 31.9% (inactive) | -36.9% (active) and -43.7% (active) | 21% (inactive) and 4.04% (active) | -16.7% (active) and 21.8% (inactive) | -13.4% (active) and -41% (active)
CC1=C(/C=C/C(C)=C/C=C/C(C)=C/C(=O)O)C(C)(C)CCC1 | 103% (inactive) and 83.3% (inactive) | 108% (inactive) and 89.5% (inactive) | 69.1% (inactive) and 35.6% (inactive) and 70.6% (inactive) | 78.1% (inactive) and 82.2% (inactive) and 85.1% (inactive) | 94.2% (inactive) and 89.6% (inactive) and 91.3% (inactive) | 91.7% (inactive) and 92.9% (inactive) and 101% (inactive) | 69.3% (inactive) and 88.1% (inactive) and 114% (inactive) | 88.7% (inactive) and 62.2% (inactive) and 86.1% (inactive) | 94.7% (inactive) and 82.5% (inactive) and 93.9% (inactive) | 109% (inactive) and 95.3% (inactive) and 91.5% (inactive)
Cc1cc(O)c(C(C)C)cc1S(=O)(=O)O (tested in a mixture with another compound) | 120% (inactive) and 5.68% (active) and 115% (inactive) | 111% (inactive) and 3.5% (active) and 104% (inactive) | 99.7% (inactive) and 47.1% (inactive) and 93.1% (inactive) | 107% (inactive) and 10.3% (inactive) and 90.1% (inactive) | 97.3% (inactive) and 8.53% (active) and 118% (inactive) | 101% (inactive) and 22% (inactive) and 109% (inactive) | 101% (inactive) and 77.7% (inactive) | 93.1% (inactive) and 4.98% (active) and 94.7% (inactive) | 92.6% (inactive) and 40.4% (inactive) and 94.9% (inactive) | 91.5% (inactive) and -39.1% (active) and 106% (inactive)
